High-throughput results: PubChem, National Center for Advancing Translational Sciences (NCATS)
HP1b chromo inh: inhibitors of HP1-beta chromodomain binding to methylated histone tails; AID 540317; P83916; Potency, µM (top dose mostly 114 µM), for the others: top-dose activity change, negative = inhibition, usual class: inhibitors; 0.56% of 390,000 active; AlphaScreen HP1-beta / biotin-H3K9me3 peptide binding; note: nearly all actives have a fitted effect of over 70% in size
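HP1-beta protein (50 nM final) preincubated 30 min at room temperature with biotinylated H3(1-18)K9me3 peptide (50 nM) in PBS pH 7.4, 0.01% Tween-20, then compound added for 30 min. AlphaScreen streptavidin donor/nickel chelate acceptor beads (10 ug/mL final), 30 min dark, luminescence read.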
Sfp inh: inhibitors of Bacillus subtilis Sfp phosphopantetheinyl transferase | Q9F4F7 | Biochemical Sfp PPTase activity, qHTS | Potency, µM, for the others: largest response in the series, negative = inhibition, usual class: inhibitors | 3.5% of 310,000 active | AID 1490;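 note: the enzyme is Sfp with the accession as filed and its product quenches rhodamine fluorescence; 0% = enzyme reaction without inhibitor and -100% = no enzyme wells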
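Step 1, compound plus 15 nM Sfp-PPTase, 15 min, room temperature. Step 2, add rhodamine-CoA (5 uM) and BHQ-2-YbbR (12.5 uM). Step 3, read 525/598 nm fluorescence at 0 and 30 min.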
JMJD2A Tudor: inhibitors of human JMJD2A Tudor domain; AlphaScreen JMJD2A-Tudor / H3K4me3 peptide binding; AID 504339; Potency, µM (titrated, usually from 114 µM), for the others: at the top dose activity change, negative = inhibition, usual class: inhibitors; O75164; 4.4% of 390,000 active; note: % is set by controls: 0 for no effect and ±100 for the full control effect; nearly all actives have a fitted effect of over 50% in size
12-LOX inh: blocks human arachidonate 12S-lipoxygenase; P18054; purified 12hLO, xylenol orange hydroperoxide absorbance; Potency, µM (series often up to 108 µM), for the others: top-dose activity change, negative = inhibition, most hits filed as inhibitors; 1.1% of 580,000 active; AID 1671190; note: % is set by controls: 0 for no effect and ±100 for the full control effect
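Purified human 12hLO at 150 nM in 25 mM Hepes, 0.01% Triton X-100, pH 7.0, preincubated 15 min at room temperature with compound. Reaction started with 40 uM arachidonic acid, 30 min at room temperature. Hydroperoxide measured by Fe-xylenol orange, 573/405 nm absorbance ratio.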
BAZ2B inh: blocks human BAZ2B | 4.4% of 360,000 active | Potency, µM (titrated, usually from 114 µM), inactives show at the top dose activity change, negative = inhibition, usual class: inhibitors | AlphaScreen BAZ2B-H3K14Ac peptide displacement | AID 504333; note: % is set by controls: 0 for no effect and ±100 for the full control effect; nearly all actives have a fitted effect of over 60% in size
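Compounds, titrated to a top concentration of 110 uM, were incubated 30 min at room temperature with preformed BAZ2B/acetyl-K14 H3 peptide complex (50 nM each). Proximity signal was measured by AlphaScreen after 20 min with beads.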
G9a block: inhibitors of human histone lysine methyltransferase G9a; G9a H3K9 monomethylation, AlphaScreen, 2 h; Q96KQ7; Potency, µM (series often up to 102 µM), inactives show at the highest dose activity, negative = inhibition, hits mostly inhibitors; 8.8% of 350,000 active; AID 504332; note: % is set by controls: 0 for no effect and ±100 for the full control effect; nearly all actives have a fitted effect of over 75% in size
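Methyltransferase reactions run at room temperature for 2 h (20 nM enzyme, 500 nM biotin-H3K9 peptide, 20 uM SAM) after a 15 min compound preincubation; product detected by AlphaScreen beads and anti-H3K9me1 antibody.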
* hit, by the source's call; ? = inconclusive; · = not tested or not shown; ! = not active in a repeat; [ ] = dose if it differs, or a comment. Rows were chosen to be rich in hits. Some 8.7% of all compounds tested hit in one or more screens of this group. Calls come from the whole dose curve; as a rule, active = well fitted curve in the direction sought with a large enough effect; inconclusive = small, poorly fitted or top-dose-only effect, or another doubt; inactive = no such curve, though single readings can be large; an effect the other way counts as inactive or inconclusive. Potency is the fitted concentration of half-maximal effect.

SMILES	HP1b chromo inh	Sfp inh	JMJD2A Tudor	12-LOX inh	BAZ2B inh	G9a block
Cc1nc2ccccc2c(Cl)c1C/C=C/Cl	·	·	·	3%	·	·
Cc1cc(C)c(Sc2ccccc2C(=O)O)c(C)c1	·	·	·	1%	·	·
COc1ccccc1NC(=O)Cc1nc(CCl)cs1	24%	-5%	?	40µM*	56µM*	6.3µM*
COc1ccc(NC(=O)N2CCC(c3nc4ccccc4[nH]3)CC2)cc1	46%	9%	1%	-8%	3%	40µM*
COc1ccccc1-c1noc(Cn2nc(C)c(S(=O)(=O)N3CCc4ccccc43)c2C)n1	·	·	·	3%	·	·
COc1ccc(CNC(=O)CSc2nnc(C)n2C2CC2)cc1	·	·	·	-11%	·	·
COc1cc(OC)c(-n2cc(-c3ccc(OC)c(OC)c3)[nH]c2=S)cc1Cl	-7%	-12%	?	?	-24%	32µM*
COc1ccc(/C=C2\CCCC(C(=O)C(F)(F)F)=C2O)cc1OC	·	-13%	·	·	?	8.9µM*
Clc1ccc(OCc2nc(-c3ccc(Br)o3)no2)cc1	31%	-15%	36%	30%[57.4 µM]	4%	-16%
NC(=O)NC(=O)COC(=O)c1ccc(Cl)c(S(=O)(=O)N(Cc2ccccc2)c2ccc(Cl)cc2)c1	5%	28%	-18%	-3%	-32%	3%[59 µM]
O=C(c1cc(-c2ccccc2Cl)nc2ccccc12)N1CCN(c2ccccc2O)CC1	-6%	·	-32%	?	-35%	56µM*
Cc1nc2nc(N)c(C#N)cn2n1	·	·	·	28%	·	·
COc1cc(CN2CCN(S(=O)(=O)c3ccc(F)cc3)CC2)cc(OC)c1OC	?	?	7.9µM*	?	5%	7.9µM*!
COc1ccc(-n2nc(C(=O)O)c3ccccc3c2=O)cc1	19%	10%	-25%	-21%	?	?
CCCCCC(=O)N/N=C/c1cc(Br)c(O)c(OC)c1	11%	-13%	-7%	11%	-32%	50µM*
CN(CCOc1ccccc1)C(=O)c1ccc(N2CCCC2)c([N+](=O)[O-])c1	?	-20%	?	2%	?	50µM*
Cc1ccc(NC(=O)c2cc3c(cc2C)OCCCO3)c(C)c1	·	·	·	2%	·	·
O=C(/C=C/c1cccc2ccccc12)c1ccncc1	-20%	25µM*	?	?	?	?
CCOC(=O)c1cc(-c2ccccc2)sc1NC(=O)CCN1CCC(C)CC1	·	·	·	6%	·	·
O=C(Nc1cccnc1N1CCCCC1)c1cc(C2CC2)[nH]n1	·	·	·	10%	·	·
COc1ccc(OC)c(Nc2cc3ccccc3c(=O)[nH]2)c1	-11%	·	?	-12%	·	·
CCOC(=O)C1=C(N)Oc2ccc3ccccc3c2C1c1ccc(O)cc1 (stereo unspecified)	0%	14%	-35%	?	?	?
Cc1ccc(CNC(=O)c2ccc(CNS(=O)(=O)c3ccc4c(c3)C(C)(C)C(=O)N4C)cc2)o1	18%	50µM*	-26%	5%	-34%	45µM*
Cc1nn(C)c2nc(N3C[C@@H]4CCN(C)[C@@H]4C3)sc12	·	·	·	16%	·	·
CNC(=O)c1nnsc1S(=O)c1ccc(Cl)cc1 (stereo unspecified)	-6%	13µM*	-32%	-7%	-2%	35µM*
SMILES	HP1b chromo inh	Sfp inh	JMJD2A Tudor	12-LOX inh	BAZ2B inh	G9a block
CC1(CCl)N([O-])C2=C(CCCC2)[N+]1=O (stereo unspecified)	31%	35µM*	-4%	?	45µM*	32µM*
COc1ccc(-n2c(Cc3cccn3C)nnc2SCC(=O)Nc2cccc(F)c2)cc1	8%	-15%	?	438%	?	?
O=C(COC(=O)c1cccc(S(=O)(=O)N2CCc3ccccc3C2)c1)NCc1ccco1	26%	?	4%	8%	50µM*	?
CC(C)(O)c1ccccc1CC[C@@H](SCC1(CC(=O)O)CC1)c1cccc(/C=C/c2ccc3ccc(Cl)cc3n2)c1	-5%	·	79µM*	·	·	·
Oc1c(Cl)cc(Cl)cc1C=Nc1ccccc1N1CCCC1	·	-6%	·	·	45µM*	10µM*
CC(=O)N1CCc2c(sc(NC(=O)CN3C(=O)CCC3=O)c2C(N)=O)C1	-11%	-7%	-23%	?	10%	?
NC(Cc1c[nH]c2ccccc12)C(=O)NCc1ccccc1 (stereo unspecified)	27%	23%	-24%	15%	20%	·
COc1cc([N+](=O)[O-])ccc1N1C(=O)C2C3C=CC(C4CC34)C2C1=O (stereo unspecified)	20%	6%	-12%[57.1 µM]	-9%	-27%	40µM*
CC(/C=C/c1ccccc1)=N\Nc1ccccc1[N+](=O)[O-]	4µM*	-5%	10µM*	-7%	2.2µM*	0.89µM*
Cn1c(=O)n(C)c2cc(Sc3ccccc3Cl)c(NC(=O)C(C)(C)C)cc21	·	·	·	9%	·	·
O=C(c1cc2cc([N+](=O)[O-])ccc2oc1=O)n1cccn1	18%	20%	-21%	?	-14%	45µM*
N#Cc1c(-c2ccccc2)nc(-c2ccncc2)[nH]c1=O	28%	15%	-9%	-8%	-2%	-2%
COc1cccc(C2=CC(c3cccc(OC)c3OC)n3nnnc3N2)c1 (stereo unspecified)	54%	?	-12%	?	-5%	10µM*
O=C(CCC1N=C2c3ccccc3N=C(SCc3ccc(F)cc3)N2C1=O)NCc1cccs1 (stereo unspecified)	90%	·	-23%	?	-10%	-1%[59 µM]
COc1ccc(N2CCN(C(=O)COc3cccc4ccccc34)CC2)cc1	?	-11%	32µM*	·	11µM*	·
CCNc1c([N+](=O)[O-])c(=O)n(CC)c2ccccc12	45%	9%	-5%	117%	-3%	·
CCN(/C=C1/CCCCC1=O)C1CC2CCC1C2 (stereo unspecified)	·	·	·	1%	·	·
O=S(=O)(c1cccs1)N1CCCC(c2nc(-c3ccccc3)no2)C1 (stereo unspecified)	·	·	·	3%	·	·
Fc1ccc(/C=C2\CCCC3=C2NC(=S)NC3c2ccc(F)cc2)cc1 (stereo unspecified)	·	45µM*	·	·	?	22µM*
Cc1cccc(C(=O)NCC(c2ccco2)N2CCc3ccccc32)c1 (stereo unspecified)	-14%	·	?	?	?	-5%[2.33 µM]
COC(=O)C1=C(C(=O)OC)[C@@H]2N(C)c3ccc(OC)cc3[C@@]23C[C@@H](C(=O)OC)N(C(=O)NCCBr)C3=N1	-5%	·	?	-11%	·	·
CCC(Sc1nc(-c2ccccc2)[nH]c1S(=O)(=O)c1ccc(C)cc1)C(=O)O (stereo unspecified)	39%	·	-12%	0%	-13%	13µM*
COc1ccccc1N(C)S(=O)(=O)c1ccc(C(=O)Nc2ccc(N3CCOCC3)cc2)cc1	0%	15%	?	-6%	?	40µM*
